Measured values published in ChEMBL document CHEMBL1157539, “Thousands of chemical starting points for antimalarial lead identification” (Nature, 2010).

Columns and labels:
Type in all cases: functional
[1] = system: Plasmodium falciparum; test: GSK_TCMDC: Inhibition of Plasmodium falciparum 3D7 in whole red blood cells, using parasite LDH activity as an index of growth. Test compounds present at 2uM
[2] = system: Plasmodium falciparum; test: GSK_TCMDC: Inhibition of Plasmodium falciparum Dd2 in whole red blood cells, using parasite LDH activity as an index of growth. Test compounds present at 2uM
[3] = system: HepG2; test: GSK_TCMDC: Percent inhibition of human HepG2 cell line. Test compounds present at 10uM.

Row | Compound | Inhibition [1] [%] | Inhibition [2] [%] | Inhibition [3] [%]
1 | O=C(NCc1ccccc1)C1Cc2c([nH]c3ccc(Br)cc23)C2(CCN(Cc3ccccc3)CC2)N1 (configuration not stated) | 98 | 70 | 15
2 | CN(C)Cc1c(O)ccc2[nH]c(-c3ccc(OC(F)(F)F)cc3)nc12 | 100 | 97 | 24
3 | CCOc1cc2ccccc2cc1CNCCCCCCNCc1cc2ccccc2cc1OCC.CS(=O)(=O)O | 100 | 76 | 99
4 | N#Cc1cccc(NC(=O)Nc2ccc3c(c2)CN(Cc2c[nH]c4ncccc24)C3)c1 | 99 | 12 | 0
